Consider 38 compounds from the supplement of paper PMC9694430.

Where “and” joins values, the source holds several entries; their conditions need not be identical. Equal values may be shown once. Where a name gives a salt, the structure may show the parent alone.
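Note: purified Escherichia coli-expressed rice kinase domain construct.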

One experiment deals with T1, LOC_OS06G22820-cb001.
T1 sequence (whole entry): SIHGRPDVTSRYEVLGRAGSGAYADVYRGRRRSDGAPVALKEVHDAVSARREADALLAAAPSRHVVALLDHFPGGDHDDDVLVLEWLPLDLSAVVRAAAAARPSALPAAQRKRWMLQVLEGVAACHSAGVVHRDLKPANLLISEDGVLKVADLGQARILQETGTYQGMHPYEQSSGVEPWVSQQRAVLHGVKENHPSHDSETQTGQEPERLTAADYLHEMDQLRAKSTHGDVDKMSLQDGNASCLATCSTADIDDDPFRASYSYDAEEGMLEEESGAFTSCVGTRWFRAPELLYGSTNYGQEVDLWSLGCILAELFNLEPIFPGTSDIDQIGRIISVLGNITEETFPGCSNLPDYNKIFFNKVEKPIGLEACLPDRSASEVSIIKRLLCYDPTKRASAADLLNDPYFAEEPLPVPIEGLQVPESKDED
Nature of the experiment: thermal shift delta Tm vs DMSO control; higher = stronger stabilization (binding). Conditions: 12.5 µM; protein concentration 2 µM. An outline of the steps: (§1)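 Heating from 25°C to 95°C at 0.05°C/s, fluorescence was recorded for 19.5 μl wells of 2 μM E. coli-expressed, purified rice kinase domain in 100 mM potassium phosphate pH 7.5, 150 mM NaCl, 10% glycerol and 5 × SYPRO Orange with compound in DMSO. Boltzmann fits gave melting temperatures for this differential scanning fluorimetry assay. The shift reported is the mean of three replicates against the DMSO-only protein.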
For the compound `c1cncc(CN2CCC(n3ncc4c(N5CCOCC5)nc(-c5ccc6[nH]ccc6c5)nc43)CC2)c1`, the “thermal shift delta Tm” value was 0.42 °C.
Still for that read-out and setting: to `CCCS(=O)(=O)Nc1ccc(F)c(C(=O)c2c[nH]c3ncc(Cl)cc23)c1F` belongs 0.42 °C; to `COC(=O)N[C@@H](C)CNc1nccc(-c2cn(C(C)C)nc2-c2cc(Cl)cc(NS(C)(=O)=O)c2F)n1` [Encorafenib (LGX818)], 0.46 °C.
The same measure, in the same setting: the figure for `O=C1c2c(O)cc(O)cc2OC(c2ccc(O)c(O)c2)C1O` (stereo unspecified) [Taxifolin (Dihydroquercetin)] is 0.59 °C; for `CCCCCCCCCCCCc1ccc(S(=O)(=O)Nc2nncs2)cc1` it is 0.75 °C.
On the same count and under the same terms, the figure for `COc1cc2c(c(OC)c1OC)-c1c(cc3c(c1OC)OCO3)CC(C)C(C)C2` (stereo unspecified) [Schisandrin B (Sch B)] is 0.43 °C; for `CS(=O)(=O)c1ccc(-c2cnc(N)c(C(=O)Nc3ccccc3)n2)cc1` it is 0.37 °C.
In the case of `CC1Oc2cc(cnc2N)-c2c(nn(C)c2C#N)CN(C)C(=O)c2ccc(F)cc21` (stereo unspecified), the “thermal shift delta Tm” value came to 0.16 °C.
The same measure, in the same setting: the figure for `Cc1ccc2nc(NCCN)c3ncc(C)n3c2c1` is 0.81 °C; for `C[C@@H](N)c1ccc(C(=O)Nc2ccnc3[nH]ccc23)cc1` it is 0.59 °C; for `CCn1c(N)c(C(=O)NC)c(=O)c2ccc(C#CC(C)(O)COC)nc21` (stereo unspecified) it is 0.3 °C.
Consider `COC(=O)[C@]12CCC(C)(C)C[C@H]1[C@H]1C(=O)C=C3[C@@]4(C)C=C(C#N)C(=O)C(C)(C)[C@@H]4CC[C@@]3(C)[C@]1(C)CC2` [Bardoxolone Methyl], for which the “thermal shift delta Tm” value turned out to be 0.1 °C.
The same measure, in the same setting: the figure for `COc1cc(Nc2ncc(F)c(Nc3ccc4c(n3)N(COP(=O)(O)O)C(=O)C(C)(C)O4)n2)cc(OC)c1OC` [R788 (Fostamatinib) Disodium] is 0.9 °C; for `CC#CC(=O)Nc1ccc2ncnc(Nc3cccc(Br)c3)c2c1` it is 0.56 °C; for `Cc1c(C(=O)N2CCOc3ccc(-c4ccc(N)nc4)cc3C2)ccc(S(C)(=O)=O)c1F` it is 0.73 °C.
The same measure, in the same setting: the figure for `COc1ccc(-c2ccc3c(N4CCOCC4)nc(N4C[C@@H](C)O[C@@H](C)C4)nc3n2)cc1CO` is 0.14 °C; for `O=C(Nc1cnn2ccc(N3CCC[C@@H]3c3cc(F)ccc3F)nc12)N1CC[C@H](O)C1` [Larotrectinib (LOXO-101) sulfate] it is 0.35 °C.
Still for that read-out and setting: to `O=C(NCCCNc1nc(Nc2cccc(NC(=O)N3CCCC3)c2)ncc1I)c1cccs1` belongs 0.36 °C.
Regarding `Nc1cccc(-c2cc3c(Oc4cccc(O)c4)ncnc3[nH]2)c1`, the “thermal shift delta Tm” value worked out at 0.88 °C.
Still for that read-out and setting: to `CC(C)(C)NC(=O)c1cncn1C1CCN(c2ccc(-c3nnc(C(F)(F)F)o3)cn2)CC1` belongs 0.29 °C.
Regarding `Nc1nc2cc(-c3ccc4ncc(C(=O)N5CCOCC5)n4c3)ccc2o1` [Serabelisib (INK-1117,MLN-1117,TAK-117)], the “thermal shift delta Tm” value was 0.5 °C.
On the same count and under the same terms, to `COCCOc1ccc2c(c1)ncn2-c1ccc2cccc(N3CCC(N)CC3)c2n1` belongs 0.77 °C; to `CC(C)CCN1c2nc(Nc3cc(F)c(O)c(F)c3)ncc2N(C)C(=O)C1C` (stereo unspecified), 1.8 °C.
On the same count and under the same terms, the figure for `O=c1cc(-c2cccc3c2Sc2ccccc2S3)oc(N2CCOCC2)c1` is 0.79 °C.
Same read-out and setting: the figure for `N=C(N)NC(=N)NCCc1ccccc1` [Phenformin HCl] is 0.41 °C; for `CC(C)=CC[C@@H](O)C1=CC(=O)c2c(O)ccc(O)c2C1=O` [Shikonin] it is -0.26 °C; for `CCN(CC)CCNC(=O)c1c(C)[nH]c(/C=C2\C(=O)Nc3ccc(F)cc32)c1C` [Sunitinib] it is 0.22 °C.
Regarding `Nc1ncnc2c1c(-c1cnc3[nH]ccc3c1)nn2C1CCCC1`, the “thermal shift delta Tm” value was 0.34 °C.
Still for that read-out and setting: to `CC(=O)Nc1cccc(-n2c(=O)n(C3CC3)c(=O)c3c(Nc4ccc(I)cc4F)n(C)c(=O)c(C)c32)c1` belongs 0.44 °C; to `O=C(NC[C@H](O)CO)c1ccncc1Nc1ccc(I)cc1F`, 0.62 °C.
On the same count and under the same terms, to `COc1cc2ncnc(Oc3ccc(CC(=O)Nc4cnn(C(C)C)c4)cc3)c2cc1OC` belongs 0.41 °C; to `Nc1cccc(S(=O)(=O)N2CCCN(S(=O)(=O)c3ccc4c(c3)OCCO4)CC2)c1`, 0.44 °C; to `CCN1CCN(Cc2ccc(C(=O)Nc3ccc(C)c(Oc4ccc5c(c4)CC(=O)N5)c3)cc2C(F)(F)F)CC1`, 0.56 °C.
For the compound `C=CC(=O)Nc1ccc2ncnc(Nc3ccc(OCc4cccc(F)c4)c(Cl)c3)c2c1`, the “thermal shift delta Tm” value is 2.98 °C.
On to `Nc1ccc(-c2ccc3ncc4ccc(=O)n(-c5cccc(C(F)(F)F)c5)c4c3c2)cn1` [Torin 2], for which the “thermal shift delta Tm” value was determined as 0.56 °C.
In the case of `C[C@@H]1CCN(C(=O)CC#N)C[C@@H]1N(C)c1ncnc2[nH]ccc12`, the “thermal shift delta Tm” value was 0.46 °C and 1.08 °C.
Still for that read-out and setting: to `CN1CCCN(C(=O)c2cccc(-c3ccc(/C=C4/C(=O)Nc5ccc(Cl)cc54)o3)c2)CC1` belongs 0.37 °C; to `C[C@@H](Oc1cc(-c2cnn(C3CCNCC3)c2)cnc1N)c1c(Cl)ccc(F)c1Cl`, 0.95 °C.

For the next experiment, the system named is LOC_OS07G06570-cb004. The description is as above. Conditions: 12.5 µM; protein concentration 2 µM. An outline of the steps:
as §1
Turning to `c1cncc(CN2CCC(n3ncc4c(N5CCOCC5)nc(-c5ccc6[nH]ccc6c5)nc43)CC2)c1`, the “thermal shift delta Tm” value turned out to be 0.64 °C.
Regarding `CCCS(=O)(=O)Nc1ccc(F)c(C(=O)c2c[nH]c3ncc(Cl)cc23)c1F`, the “thermal shift delta Tm” value was 0.7 °C.
The same measure, in the same setting: to `COC(=O)N[C@@H](C)CNc1nccc(-c2cn(C(C)C)nc2-c2cc(Cl)cc(NS(C)(=O)=O)c2F)n1` [Encorafenib (LGX818)] belongs 1.58 °C; to `O=C1c2c(O)cc(O)cc2OC(c2ccc(O)c(O)c2)C1O` (stereo unspecified) [Taxifolin (Dihydroquercetin)], 0.96 °C; to `CCCCCCCCCCCCc1ccc(S(=O)(=O)Nc2nncs2)cc1`, 1.23 °C.
The same measure, in the same setting: the figure for `COc1cc2c(c(OC)c1OC)-c1c(cc3c(c1OC)OCO3)CC(C)C(C)C2` (stereo unspecified) [Schisandrin B (Sch B)] is 1.21 °C; for `CS(=O)(=O)c1ccc(-c2cnc(N)c(C(=O)Nc3ccccc3)n2)cc1` it is 0.82 °C; for `CC1Oc2cc(cnc2N)-c2c(nn(C)c2C#N)CN(C)C(=O)c2ccc(F)cc21` (stereo unspecified) it is 0.86 °C.
Still for that read-out and setting: the figure for `Cc1ccc2nc(NCCN)c3ncc(C)n3c2c1` is 1.79 °C.
In the case of `C[C@@H](N)c1ccc(C(=O)Nc2ccnc3[nH]ccc23)cc1`, the “thermal shift delta Tm” value is 0.72 °C.
Still for that read-out and setting: to `CCn1c(N)c(C(=O)NC)c(=O)c2ccc(C#CC(C)(O)COC)nc21` (stereo unspecified) belongs 1.2 °C; to `COC(=O)[C@]12CCC(C)(C)C[C@H]1[C@H]1C(=O)C=C3[C@@]4(C)C=C(C#N)C(=O)C(C)(C)[C@@H]4CC[C@@]3(C)[C@]1(C)CC2` [Bardoxolone Methyl], 0.47 °C; to `COc1cc(Nc2ncc(F)c(Nc3ccc4c(n3)N(COP(=O)(O)O)C(=O)C(C)(C)O4)n2)cc(OC)c1OC` [R788 (Fostamatinib) Disodium], 1.71 °C.
With `CC#CC(=O)Nc1ccc2ncnc(Nc3cccc(Br)c3)c2c1`, the “thermal shift delta Tm” value stood at 1.04 °C.
Same read-out and setting: the figure for `Cc1c(C(=O)N2CCOc3ccc(-c4ccc(N)nc4)cc3C2)ccc(S(C)(=O)=O)c1F` is 0.94 °C.
Still for that read-out and setting: the figure for `COc1ccc(-c2ccc3c(N4CCOCC4)nc(N4C[C@@H](C)O[C@@H](C)C4)nc3n2)cc1CO` is 0.51 °C; for `O=C(Nc1cnn2ccc(N3CCC[C@@H]3c3cc(F)ccc3F)nc12)N1CC[C@H](O)C1` [Larotrectinib (LOXO-101) sulfate] it is 0.63 °C.
For `O=C(NCCCNc1nc(Nc2cccc(NC(=O)N3CCCC3)c2)ncc1I)c1cccs1`, the “thermal shift delta Tm” value turned out to be 0.51 °C.
The same measure, in the same setting: to `Nc1cccc(-c2cc3c(Oc4cccc(O)c4)ncnc3[nH]2)c1` belongs 1.36 °C; to `CC(C)(C)NC(=O)c1cncn1C1CCN(c2ccc(-c3nnc(C(F)(F)F)o3)cn2)CC1`, 1.08 °C; to `Nc1nc2cc(-c3ccc4ncc(C(=O)N5CCOCC5)n4c3)ccc2o1` [Serabelisib (INK-1117,MLN-1117,TAK-117)], 1.85 °C.
The same measure, in the same setting: the figure for `COCCOc1ccc2c(c1)ncn2-c1ccc2cccc(N3CCC(N)CC3)c2n1` is 1.03 °C.
As for `CC(C)CCN1c2nc(Nc3cc(F)c(O)c(F)c3)ncc2N(C)C(=O)C1C` (stereo unspecified), the “thermal shift delta Tm” value was determined as 3.6 °C.
On the same count and under the same terms, to `O=c1cc(-c2cccc3c2Sc2ccccc2S3)oc(N2CCOCC2)c1` belongs 0.35 °C; to `N=C(N)NC(=N)NCCc1ccccc1` [Phenformin HCl], 0.53 °C.
Still for that read-out and setting: to `CC(C)=CC[C@@H](O)C1=CC(=O)c2c(O)ccc(O)c2C1=O` [Shikonin] belongs 7.3 °C; to `CCN(CC)CCNC(=O)c1c(C)[nH]c(/C=C2\C(=O)Nc3ccc(F)cc32)c1C` [Sunitinib], 0.72 °C.
Consider `Nc1ncnc2c1c(-c1cnc3[nH]ccc3c1)nn2C1CCCC1`, for which the “thermal shift delta Tm” value was found to be 0.72 °C.
As for `CC(=O)Nc1cccc(-n2c(=O)n(C3CC3)c(=O)c3c(Nc4ccc(I)cc4F)n(C)c(=O)c(C)c32)c1`, the “thermal shift delta Tm” value was 0.26 °C.
Same read-out and setting: the figure for `O=C(NC[C@H](O)CO)c1ccncc1Nc1ccc(I)cc1F` is 0.95 °C; for `COc1cc2ncnc(Oc3ccc(CC(=O)Nc4cnn(C(C)C)c4)cc3)c2cc1OC` it is 1.54 °C.
Same read-out and setting: to `Nc1cccc(S(=O)(=O)N2CCCN(S(=O)(=O)c3ccc4c(c3)OCCO4)CC2)c1` belongs 1.4 °C; to `CCN1CCN(Cc2ccc(C(=O)Nc3ccc(C)c(Oc4ccc5c(c4)CC(=O)N5)c3)cc2C(F)(F)F)CC1`, 0.16 °C; to `C=CC(=O)Nc1ccc2ncnc(Nc3ccc(OCc4cccc(F)c4)c(Cl)c3)c2c1`, 1.79 °C.
Still for that read-out and setting: to `Nc1ccc(-c2ccc3ncc4ccc(=O)n(-c5cccc(C(F)(F)F)c5)c4c3c2)cn1` [Torin 2] belongs 1.44 °C; to `C[C@@H]1CCN(C(=O)CC#N)C[C@@H]1N(C)c1ncnc2[nH]ccc12`, 0.55 °C and 1.39 °C.
In the case of `CN1CCCN(C(=O)c2cccc(-c3ccc(/C=C4/C(=O)Nc5ccc(Cl)cc54)o3)c2)CC1`, the “thermal shift delta Tm” value was found to be 2.41 °C.
The same measure, in the same setting: the figure for `C[C@@H](Oc1cc(-c2cnn(C3CCNCC3)c2)cnc1N)c1c(Cl)ccc(F)c1Cl` is 0.69 °C.
